# High-throughput results as filed in PubChem.
# The sample as a whole holds a higher share of hits than the screen did.
# KDM5B inhibitor: inhibitors of human KDM5B histone demethylase | KDM5B demethylase, FDH-coupled NADH fluorescence (FDH is formaldehyde dehydrogenase) | Potency, µM (top dose mostly 57.7 µM), most hits filed as inhibitors | 220,000 tested, 2.6% active; active means well fitted inhibition curve with a large enough effect; further: 0% is about no effect; nearly all actives have a fitted effect of over 70% in size
# Target sequence (Q9UGL1 whole entry, looked up): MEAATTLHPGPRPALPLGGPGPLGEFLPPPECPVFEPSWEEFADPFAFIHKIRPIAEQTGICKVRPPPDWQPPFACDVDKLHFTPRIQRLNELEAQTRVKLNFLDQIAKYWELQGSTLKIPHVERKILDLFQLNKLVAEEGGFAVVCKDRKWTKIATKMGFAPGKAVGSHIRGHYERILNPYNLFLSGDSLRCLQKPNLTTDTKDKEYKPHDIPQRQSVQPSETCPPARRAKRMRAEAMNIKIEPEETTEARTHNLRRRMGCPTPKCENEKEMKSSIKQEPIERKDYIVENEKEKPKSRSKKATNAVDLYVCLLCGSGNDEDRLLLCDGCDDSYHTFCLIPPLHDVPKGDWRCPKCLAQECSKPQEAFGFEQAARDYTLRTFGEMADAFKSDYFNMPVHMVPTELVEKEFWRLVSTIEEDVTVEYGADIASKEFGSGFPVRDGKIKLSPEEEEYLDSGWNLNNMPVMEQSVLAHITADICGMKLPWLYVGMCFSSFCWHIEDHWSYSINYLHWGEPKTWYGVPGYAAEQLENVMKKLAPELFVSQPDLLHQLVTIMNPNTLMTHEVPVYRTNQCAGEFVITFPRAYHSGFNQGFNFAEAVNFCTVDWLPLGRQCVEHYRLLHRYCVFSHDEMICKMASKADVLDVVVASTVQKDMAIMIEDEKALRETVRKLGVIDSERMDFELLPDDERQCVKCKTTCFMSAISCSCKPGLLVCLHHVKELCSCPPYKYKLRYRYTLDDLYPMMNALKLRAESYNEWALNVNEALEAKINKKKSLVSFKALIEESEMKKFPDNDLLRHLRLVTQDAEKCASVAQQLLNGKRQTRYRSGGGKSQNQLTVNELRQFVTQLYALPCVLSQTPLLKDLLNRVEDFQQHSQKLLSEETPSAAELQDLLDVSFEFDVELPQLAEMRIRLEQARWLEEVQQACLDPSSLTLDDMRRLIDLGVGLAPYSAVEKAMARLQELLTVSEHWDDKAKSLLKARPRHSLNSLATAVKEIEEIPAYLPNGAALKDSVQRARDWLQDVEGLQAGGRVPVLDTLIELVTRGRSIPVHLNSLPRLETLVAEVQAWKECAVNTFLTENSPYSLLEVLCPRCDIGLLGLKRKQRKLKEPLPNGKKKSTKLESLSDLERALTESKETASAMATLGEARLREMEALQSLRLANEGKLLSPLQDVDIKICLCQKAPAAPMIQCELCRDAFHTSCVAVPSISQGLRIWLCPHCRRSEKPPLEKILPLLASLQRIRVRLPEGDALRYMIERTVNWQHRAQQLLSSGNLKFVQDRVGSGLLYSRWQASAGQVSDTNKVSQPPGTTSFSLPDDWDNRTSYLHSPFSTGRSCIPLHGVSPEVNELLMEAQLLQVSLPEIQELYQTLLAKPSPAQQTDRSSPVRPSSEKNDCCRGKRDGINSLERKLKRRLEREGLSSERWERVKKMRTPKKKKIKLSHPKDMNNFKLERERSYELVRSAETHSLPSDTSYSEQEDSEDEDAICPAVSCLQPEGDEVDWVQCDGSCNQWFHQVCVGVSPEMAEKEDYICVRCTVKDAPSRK
#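 qHTS format, multiple compound concentrations. Buffer 50 mM HEPES pH 7.5/0.01% Tween-20; 200 nM KDM5BΔAP final; 10 min compound preincubation; substrate-mix levels 12.5 µM peptide, 25 µM α-KG, 0.25 mM NAD⁺; 30 min RT; ΔRFU.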
# * = called active by the depositor; i = inactive. Potency means the concentration at half of the fitted maximal effect.
SMILES,KDM5B inhibitor
CC1(C(=O)NC2COC2)CN(Cc2ccccc2)Cc2ccc(Nc3ccccc3)nc21 (stereo not drawn),35.5µM*
COc1ccc(C(=O)N2CCCN(c3cc(-c4ccc(C)c(C)c4)[nH]n3)CC2)cc1OC,i
Cc1nc2nc(SCC(=O)c3ccc(Cl)cc3)[nH]c2cc1Br,i
N#CC1CCN(C(=O)c2nc(-c3cccnc3)c3cnccn23)CC1,i
Cc1cc(C[C@@H]2COC[C@@H]2NC(=O)c2ccc(S(N)(=O)=O)cc2)on1,i
COc1ccc(S(=O)(=O)N2CCC(Cc3nncn3C)CC2)cc1,i
NC(=O)[C@@H](Cc1c[nH]c2ccccc12)NC(=O)[C@H]1CN(C(=O)c2cccc(F)c2)CCN1C(=O)c1cccs1,i
O=C(NCCOc1ccccc1)c1ccc2c(c1)OCCN(CCC(F)(F)F)C2,i
CCCn1nc(C(=O)OCC(=O)N2c3ccccc3CC2C)c2ccccc2c1=O (stereo not drawn),i
Cc1oc(-c2nc(C#N)c(N3CCCCC3)o2)cc1S(=O)(=O)N(C)C,i
Cc1ccc2oc([C@H]3CCN(Cc4ccc(C(F)(F)F)cc4)C3)nc2c1,i
O=C(NCCc1ccncc1)c1ccc(-c2nnc3ccc(NC(=O)C4CCC4)cn23)cc1,28.2µM*
CN(Cc1ccccc1)C(=O)[C@@H]1Cc2nc[nH]c2CN1C,i
CC(C)CCn1nc(C(=O)OCC(=O)c2ccc3c(c2)NC(=O)CO3)c2ccccc2c1=O,i
COc1cccc(-c2c(NC(=O)c3ccc([N+](=O)[O-])cc3)oc3ccccc3c2=O)c1,i
CC(C)c1ccc(C(=O)N2CCC(N3CC4CC(C3)[C@H]3CCCC(=O)N3C4)CC2)cc1 (stereo partly drawn),i
Cc1ccc(NC(=O)C2CCCC2)cc1,i
Fc1ccc(Sc2ncccc2Cl)cc1,i
NC(=O)c1ccc(NC(=O)COC(=O)c2cc(=O)[nH]c3ccccc23)cc1,i
CCC(C(=O)NCc1nnc2c(-c3nc(C4CC4)no3)cccn12)c1ccccc1 (stereo not drawn),31.6µM*
O=C(c1nccc2ccccc12)N1CCc2c(nc(-c3ccccc3)[nH]c2=O)C1,i
CN(C)C[C@@H]1CN(c2ccccn2)C[C@H]1NC(=O)c1ccsc1,22.4µM*
CCCCN(CC(=O)NC(=O)NCc1ccccc1)c1ccccc1,i
COc1ccc(OC)c(-c2nc3ccc(-c4ccc(OC)c(OC)c4OC)cc3o2)c1,i
COc1ccc(OC)c(-c2nc3c(C)cccc3cc2CN2CCCC(O)C2)c1 (stereo not drawn),i
SMILES,KDM5B inhibitor
Nc1nc2c(c(C(=O)N[C@H](c3ccccn3)C3CC(O)C3)n1)CCCC2 (stereo partly drawn),28.2µM*
Nc1c(N(Cc2ccco2)C(=O)Cc2c(F)cccc2Cl)c(=O)[nH]c(=O)n1Cc1ccccc1,i
Cc1cc(C(=O)NCc2cccnc2)c(C)s1,i
CCc1cccc(C)c1NS(=O)(=O)c1ccc(-c2cnc(C3CC3)o2)cc1,i
CCc1ccc2c(c1)-c1ccccc1S(=O)(=O)N2CC(=O)Nc1cccc(Cl)c1C,i
C=CCNC(=O)[C@@H]1Cc2cn(Cc3ccncc3)c3cccc(c23)[C@H](CC(C)C)N1,i
CC(C)(Oc1nn(CCN2CCOCC2)c2ccccc12)C(=O)NCc1ccccc1,i
COc1cccc(-c2nc3cc(SC)ccc3cc2CN(C)Cc2ccno2)c1,28.2µM*
COc1ccc(-c2cc3c(ccn3C)c(C(=O)NCc3cccnc3)n2)cc1,i
COc1ccc(NC(=O)N2CCN(Cc3ccc(C)cc3)CC2)cc1,i
NC1CCC(n2cc(C(=O)NC3CCCN(c4ncccn4)C3)nn2)CC1 (stereo not drawn),25.1µM*
COc1cccc(CN2CCCCCNC(=O)[C@@H]3CCC[C@@H]32)c1,20µM*
CCn1ccc(C(=O)N2CCc3c(nc(-c4ccc(OC)cc4)[nH]c3=O)C2)n1,i
O=C(Nc1cccc(F)c1)c1ccc(Cn2ccn3nc4c(c3c2=O)CCCC4)cc1,25.1µM*
COc1ccc(NC(=O)c2ccnc(-c3nnc4ccc(Nc5ccccc5)nn34)c2)cn1,31.6µM*
O=C1Cc2c(-c3ccc(N4CCOCC4)cc3)n[nH]c2CN1CCc1ccncc1,22.4µM*
COc1ccc(CN2Cc3cc(NC(=O)c4ccc(F)cc4F)ccc3OC(C)C2=O)c(OC)c1 (stereo not drawn),i
O=C(Nc1ccc2nnc(-c3ccc(C(=O)N4CCSCC4)cc3)n2c1)C1CCC1,28.2µM*
CCC(CC)(CC(=O)Nc1ccc2oc(C)nc2c1)C(=O)O,i
C[C@H](C(=O)N1Cc2ccccc2CC2(CCN(C)CC2)C1)c1ccccc1,i
CN(C)C(=O)c1ccc(-c2nnc3ccc(NC(=O)C4CCC4)cn23)cc1,22.4µM*
Cc1ccc(-c2cc3c(=O)n(CCNC(=O)c4ccoc4)ccn3n2)c(C)c1,i
CCc1noc(-c2nc(-c3ccc4c(c3)OCO4)no2)n1,i
CCC(C)c1ccc(NC(=O)CCc2ncc(-c3ccccc3)o2)cc1 (stereo not drawn),i
Cc1ccsc1C(=O)Nc1cccc2c1CCCC2,i
SMILES,KDM5B inhibitor
O=C(COc1ccc2nc3n(c(=O)c2c1)CCCCC3)NC1CC1,i
O=c1cc(CN2CCN(c3ccc(F)cc3)CC2)c2cc(O)ccc2o1,i
CC(=O)c1c(C)nn(CC(=O)N2CCn3nc(Cc4ccccc4)cc3C2)c1C,i
COc1ccccc1C(=O)N1CCCn2nc(C)c(-c3ccccc3C(C)C)c21,i
Cc1ccc(C(=O)N2CCN(CCc3ccccc3)CC2)cc1C,i
O=C1c2cc(N3CCOCC3)nc(-c3cccc(O)c3)c2CN1CC(F)(F)F,39.8µM*
Cc1ccc(N2CC(c3noc(-c4ccsc4)n3)CC2=O)cc1 (stereo not drawn),i
CCOc1ccc(CN(C)C(=O)c2nn(Cc3ccccc3)c(=O)c3ccccc23)cc1OC,i
O=C1CN(C(=O)CCc2ncc(-c3ccccc3)o2)CCN1,i
COc1ccc(CN2CC3=C(C2=O)C(c2ccccc2C)NC(=O)N3)cc1 (stereo not drawn),i
CNC(NC(=O)c1ccc(F)cc1)C(Cl)(Cl)Cl (stereo not drawn),i
Cc1cc(NC(=O)C(OC(=O)c2ccc3c(c2)NC(=O)CS3)c2ccccc2)no1 (stereo not drawn),i
Cc1ccc(CNC(=O)C2CCN(S(=O)(=O)N3CCCCC3)CC2)cc1,i
CC(C)c1ccc2c(c1)-c1ccccc1S(=O)(=O)N2CC(=O)NCc1ccncc1,i
CNC(C)c1ccc(OC(F)(F)F)cc1 (stereo not drawn),i
Cc1noc2c(-c3cccnc3NCC3CCOCC3)cc(-c3ccccc3)nc12,31.6µM*
COc1ccc2c(c1)CCCN2C(=O)c1cc2cc(Cl)ccc2nc1C,i
COc1cccc(CN2CCCC(O)(CNC3CCCCCCC3)C2=O)c1 (stereo not drawn),i
CCOc1ccc(C2C(C#N)=C(N)Oc3cc(C)n(Cc4cccnc4)c(=O)c32)cc1OCC (stereo not drawn),i
COc1ccc(CN2CCC[C@H]2c2nc(-c3ccc(-n4ccnc4)nc3)no2)c(OC)c1OC,i
CCOc1ccc(CN(C)S(=O)(=O)c2cnn(C)c2)cc1OC,i
Cc1cccc2nc(C(=O)N3CCN(c4cccc(Cl)c4)CC3)cn12,i
Cc1ccsc1C(=O)NC1CCc2nn(CC3CC3)c(=O)n2CC1 (stereo not drawn),i
O=C1C(Br)C2C3CC4C(CC(Br)C42)C13 (stereo not drawn),i
Cc1nn(-c2nc3c(c(=O)n(Cc4c(F)cccc4Cl)c(=O)n3C)n2C)c(C)c1C,i
O=C(NC1CCCCC1)c1ccc2c(c1)N(Cc1ccccc1)C(=O)c1ccccc1S2,i
CCC(C(=O)c1ccc(Cl)cc1)C(c1ccc(Cl)cc1)C(C(=O)OC)C(=O)OC (stereo not drawn),i
CCCC12CN(C(=O)c3ccccc3)CC(CCC)(CN(C(=O)c3ccccc3)C1)C2=O,i
CCC(C)NC(=O)C(NC(=O)c1ccc(C)cc1)C1CCN(C(=O)c2ccccc2C)CC1 (stereo not drawn),i
